For nine compounds, outcome, Potency and max activation results are on record in PubChem BioAssay (Tox21).

The target in assay [1] is Thyrotropin-releasing hormone receptor (Homo sapiens) (UniProt P34981). As to the kind of experiment: qHTS assay to identify small molecule agonists of the thyrotropin-releasing hormone receptor (TRHR) signaling pathway (AID 1346891; calls by dose curve; note: series mostly up to about 58 µM). Put shortly: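 HEK293 cells expressing TRHR plated 18 h at 37 C/5% CO2, calcium dye-loaded 2 h at 37 C, then compound added (agonist mode); kinetic calcium fluorescence read 3 min at 1 s intervals; 15 concentrations in triplicate.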
For orientation: In qHTS, concentration-response curves come from the screen itself.

The nature of assay [2]: Human pregnane X receptor (PXR) small molecule agonists, qHTS cell viability counter screen (AID 1346977). Note: nearly all actives have a fitted effect of over 50% in size. A digest of the protocol:
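PXR-Luc HepG2 cells (2,000/well, 5% charcoal-stripped FBS) preincubated 5 hr, then exposed to compounds 24 hr at 37 C. Viability read in the same wells by CellTiter-Fluor fluorescence, reagent added at 23 hr, 1 hr incubation.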

Assay [3] can be described thus: Caspase-3/7 induction in HepG2 cells by small molecules, qHTS assay (AID 1346978). Note: nearly all actives have a fitted effect of over 15% in size. A digest of the protocol: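 Wild-type HepG2 cells (2,000/well) were settled 5 h at 37 C, 5% CO2, then exposed to compounds in DMSO for 17 h. Caspase-3/7 activity was read by luminescence 30 min after adding Caspase-Glo 3/7 reagent at room temperature.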
Assay [4] can be described thus: Caspase-3/7 induction in CHO-K1 cells by small molecules, qHTS cell viability counter screen (AID 1346979). Note: nearly all actives have a fitted effect of over 35% in size. Put shortly: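 Wild-type CHO-K1 cells (1,500/well) treated with compound after 5 h plating; after 16 h at 37C, viability read as CellTiter-Fluor fluorescence following 1 h reagent incubation, in the same wells as the caspase read.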
Assay [5] is described as follows: Caspase-3/7 induction in CHO-K1 cells by small molecules, qHTS assay (AID 1346980). Note: nearly all actives have a fitted effect of over 15% in size. A digest of the protocol:
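Wild-type cells were seeded at 1,500 per well and settled 5 hr at 37 C, 5% CO2, then exposed to DMSO-dissolved compounds for 17 hr. Caspase-Glo 3/7 reagent was added, and luminescence was read after 30min at room temperature.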

Assay [6] is described as follows: Caspase-3/7 induction in HepG2 cells by small molecules, qHTS cell viability counter screen (AID 1346981). Note: series mostly up to about 92 µM; nearly all actives have a fitted effect of over 30% in size. A digest of the protocol:
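CellTiter-Fluor fluorescence measured viability in the same wells used for Caspase-Glo 3/7. HepG2 (wild type) at 2,000 cells/well were pre-incubated 5 hr, dosed, and given reagent at 16 hr, with 1 hr further at 37C.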

Assay [7] concerns the target Nuclear receptor subfamily 1 group I member 2 (Rattus norvegicus) (UniProt Q9R1A7). As to the kind of experiment: Rat pregnane X receptor (rPXR) activation by small molecules, qHTS assay (AID 1346983). Note: nearly all actives have a fitted effect of over 20% in size. To be noted: rPXR luciferase reporter cells, One-Glo luminescence, 24 h; stronger effect = higher value. A digest of the protocol: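 Cell-based rPXR luciferase reporter assay, 2,000 cells per well, rested 5hr at 37 C before compound addition in DMSO, then 24 hr at 37 C. One-Glo reagent was added and luminescence read after 30 min at room temperature.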

Assay [8] addresses Nuclear receptor subfamily 1 group I member 2 (Homo sapiens) (UniProt O75469). As to the kind of experiment: CYP3A4 induction through human pregnane X receptor (PXR) by small molecules, qHTS assay (AID 1346984). Note: nearly all actives have a fitted effect of over 40% in size. A digest of the protocol:
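Read-out is luminescence after One-Glo addition, following a 3 hr, 37C incubation with Luciferin-IPA CYP3A4 substrate (3uM final). Before that, compounds were on DPX-2 cells (HepG2 co-transfected with PXR element plus CYP3A4-promoter luciferase) for 24 hr at 37C.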

For assay [9] the target is unchanged. The assay can be described thus: Human pregnane X receptor (PXR) activation by small molecules, qHTS assay (AID 1346985). Note: nearly all actives have a fitted effect of over 40% in size. Put shortly:
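DPX-2 cells (HepG2 co-transfected with a PXR response element and a CYP3A4-promoter luciferase construct) were seeded at 2,000 per well, rested 5 hr at 37C, then exposed to DMSO-dissolved compounds for 24 hr. Activation was read as luciferase luminescence.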

Assay [10] concerns the target Cytochrome P450 2D6 (Homo sapiens) (UniProt P10635). As to the kind of experiment: Cytochrome P450 Family 2 Subfamily D Member 6 (CYP2D6) small molecule antagonists: luciferase reporter qHTS assay (AID 1671196). Note: nearly all actives have a fitted effect of over 50% in size. Note: potency is the fitted concentration of half-maximal effect. A digest of the protocol: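 CYP2D6 activity was followed as luminescence from its luciferin product after a 1 h NADPH-driven reaction at room temperature. Enzyme-substrate mix and compound were pre-incubated for 10 min, and the signal was read 20 min after adding detection reagent.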
(In general: In a reporter assay the amount or activity of a reporter protein is the signal.)

Assay [11] deals with Cytochrome P450 2C19 (Homo sapiens) (UniProt P33261). As to the kind of experiment: Cytochrome P450 Family 2 Subfamily C Member 19 (CYP2C19) small molecule antagonists: luciferase reporter qHTS assay (AID 1671197). Note: nearly all actives have a fitted effect of over 65% in size. Note: potency is the fitted concentration of half-maximal effect. Put shortly:
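Light output is proportional to CYP2C19 activity: proluciferin substrate is converted to luciferin, then detected by a luciferin detection reagent that also stops the 1 h, 37C NADPH-driven reaction. Ketoconazole serves as positive control.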

The target of assay [12] is Cytochrome P450 2C9 (Homo sapiens) (UniProt P11712). The assay can be described thus: Cytochrome P450 Family 2 Subfamily C Member 9 (CYP2C9) small molecule antagonists: luciferase reporter qHTS assay (AID 1671198). Note: series mostly up to about 120 µM; nearly all actives have a fitted effect of over 50% in size. A digest of the protocol:
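CYP2C9 activity was measured with a P450-Glo proluciferin substrate. Enzyme–substrate mix was held with compound for 10 min at room temperature, then NADPH regeneration solution was added for 1 h at 37C. Luciferin product was read as luminescence.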

In assay [13] the target is Cytochrome P450 1A2 (Homo sapiens) (UniProt P05177). The assay can be described thus: Cytochrome P450 Family 1 Subfamily A Member 2 (CYP1A2) small molecule antagonists: luciferase reporter qHTS assay (AID 1671199). Note: nearly all actives have a fitted effect of over 50% in size. Note: potency is the fitted concentration of half-maximal effect. Put shortly: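 Luminescence from luciferin formed by CYP1A2 from a proluciferin substrate, read 20 min after detection reagent. Compound was pre-incubated 10 min with enzyme-substrate, and reaction started with NADPH regeneration solution for 1 h at room temperature; furafylline control.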

In assay [14] the target is Voltage-gated inwardly rectifying potassium channel KCNH2 (Homo sapiens) (UniProt Q12809). The assay can be described thus: Human Ether-a-go-go-Related Gene (hERG) channel small molecule antagonists: fluorescence cell-based qHTS assay (AID 1671200). Put shortly:
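hERG-U2OS cells plated overnight at 37 C, loaded with FluxOR II dye 1 h at RT in dark; after 10 min, thallium stimulus added. Fluorescence (480/540 nm) read kinetically for 2 min at 1 s intervals.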

Assay [15] concerns the target Cytochrome P450 3A4 (Homo sapiens) (UniProt P08684). The assay can be described thus: Cytochrome P450 Family 3 Subfamily A Member 4 (CYP3A4) small molecule antagonists: luciferase reporter qHTS assay (AID 1671201). Note: nearly all actives have a fitted effect of over 50% in size. Note: potency is the fitted concentration of half-maximal effect. A digest of the protocol: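 P450-Glo CYP3A4 luminescent assay: compounds preincubated 10 min at room temperature with enzyme and proluciferin substrate, NADPH regeneration added, 1 h room-temperature reaction, stopped with luciferin detection reagent; luminescence read after 20 min. Ketoconazole positive control.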

Assay [16] addresses Nuclear receptor subfamily 1 group I member 2 (Homo sapiens) (UniProt O75469). As to the kind of experiment: Human pregnane X receptor (PXR) small molecule agonists, qHTS assay (AID 1346982). Note: nearly all actives have a fitted effect of over 35% in size. A digest of the protocol: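 Agonist mode: luminescence from ONE-Glo after 24 h compound exposure at 37C in HepG2 cells carrying hPXR-responsive CYP3A4 luciferase, plated in charcoal-stripped serum medium 5 h beforehand.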

Each structure is given as a SMILES string. “And” between values parts separate entries of the source, which are not always exact repeats. Identical values can stand only once. Results filed as inconclusive are left out. Some structures have more than one record in an assay (separate samples or runs), and their calls can disagree. The source made the active and inactive calls. Unless noted, calls come from the whole dose curve; as a rule, active = well fitted curve in the direction sought with a large enough effect in the repeat runs; inconclusive = weak or mixed curves; inactive = no such curve, though single readings can be large; an effect the other way counts as inactive or inconclusive.
% is set by controls: 0 for no effect and ±100 for the full control effect.

Cytochrome P450 2C19 (Homo sapiens), sequence (P33261 whole entry, looked up): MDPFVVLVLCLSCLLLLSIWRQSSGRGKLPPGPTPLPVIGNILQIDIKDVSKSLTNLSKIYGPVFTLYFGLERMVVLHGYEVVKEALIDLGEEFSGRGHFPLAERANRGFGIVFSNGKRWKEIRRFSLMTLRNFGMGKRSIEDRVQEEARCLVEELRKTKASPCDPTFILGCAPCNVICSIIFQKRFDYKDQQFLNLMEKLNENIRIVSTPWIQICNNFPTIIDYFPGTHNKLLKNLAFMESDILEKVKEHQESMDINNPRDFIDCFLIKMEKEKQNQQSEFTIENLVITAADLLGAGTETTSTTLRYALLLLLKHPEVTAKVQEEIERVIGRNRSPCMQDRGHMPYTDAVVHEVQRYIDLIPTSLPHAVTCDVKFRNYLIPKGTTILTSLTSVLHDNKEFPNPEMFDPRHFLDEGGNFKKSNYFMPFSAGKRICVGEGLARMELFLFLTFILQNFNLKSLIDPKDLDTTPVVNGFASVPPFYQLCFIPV
Nuclear receptor subfamily 1 group I member 2 (Rattus norvegicus), sequence (Q9R1A7 whole entry, looked up): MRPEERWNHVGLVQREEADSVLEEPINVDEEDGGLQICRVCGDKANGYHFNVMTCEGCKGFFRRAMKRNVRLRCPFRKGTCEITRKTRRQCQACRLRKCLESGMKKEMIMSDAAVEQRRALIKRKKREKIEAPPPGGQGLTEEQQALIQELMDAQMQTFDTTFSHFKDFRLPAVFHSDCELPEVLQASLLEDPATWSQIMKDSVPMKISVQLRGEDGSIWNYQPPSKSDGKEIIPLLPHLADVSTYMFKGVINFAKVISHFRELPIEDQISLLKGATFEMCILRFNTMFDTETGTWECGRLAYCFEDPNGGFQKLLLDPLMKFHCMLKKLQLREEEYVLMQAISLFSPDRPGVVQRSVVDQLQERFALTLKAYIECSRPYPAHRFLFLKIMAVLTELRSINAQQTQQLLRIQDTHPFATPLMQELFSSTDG
Nuclear receptor subfamily 1 group I member 2 (Homo sapiens), sequence (O75469 whole entry, looked up): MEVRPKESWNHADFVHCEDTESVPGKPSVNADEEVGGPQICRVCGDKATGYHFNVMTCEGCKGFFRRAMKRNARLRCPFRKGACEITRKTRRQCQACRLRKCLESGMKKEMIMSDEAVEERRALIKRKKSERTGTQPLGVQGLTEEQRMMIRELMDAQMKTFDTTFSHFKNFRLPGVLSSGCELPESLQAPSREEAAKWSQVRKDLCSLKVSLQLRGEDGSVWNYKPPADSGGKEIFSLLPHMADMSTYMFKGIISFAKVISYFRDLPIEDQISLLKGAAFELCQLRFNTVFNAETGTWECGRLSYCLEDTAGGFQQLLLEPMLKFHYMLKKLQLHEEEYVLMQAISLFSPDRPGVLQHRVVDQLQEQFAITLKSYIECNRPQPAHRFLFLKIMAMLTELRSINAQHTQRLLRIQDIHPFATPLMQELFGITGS
Cytochrome P450 2D6 (Homo sapiens), sequence (P10635 whole entry, looked up): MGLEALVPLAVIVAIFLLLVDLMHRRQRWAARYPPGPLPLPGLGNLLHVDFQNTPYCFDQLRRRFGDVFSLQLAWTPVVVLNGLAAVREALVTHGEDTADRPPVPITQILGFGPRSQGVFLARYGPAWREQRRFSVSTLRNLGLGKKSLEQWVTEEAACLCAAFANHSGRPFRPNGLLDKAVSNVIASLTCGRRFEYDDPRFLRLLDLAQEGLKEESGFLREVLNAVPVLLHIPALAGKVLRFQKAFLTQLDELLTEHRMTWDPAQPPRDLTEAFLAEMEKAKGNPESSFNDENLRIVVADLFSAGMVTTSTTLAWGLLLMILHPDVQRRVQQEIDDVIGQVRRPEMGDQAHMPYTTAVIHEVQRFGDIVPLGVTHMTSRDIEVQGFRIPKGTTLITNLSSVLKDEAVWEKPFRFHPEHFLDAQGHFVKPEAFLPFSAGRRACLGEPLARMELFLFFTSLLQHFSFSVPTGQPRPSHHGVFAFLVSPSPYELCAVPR
Cytochrome P450 3A4 (Homo sapiens), sequence (P08684 whole entry, looked up): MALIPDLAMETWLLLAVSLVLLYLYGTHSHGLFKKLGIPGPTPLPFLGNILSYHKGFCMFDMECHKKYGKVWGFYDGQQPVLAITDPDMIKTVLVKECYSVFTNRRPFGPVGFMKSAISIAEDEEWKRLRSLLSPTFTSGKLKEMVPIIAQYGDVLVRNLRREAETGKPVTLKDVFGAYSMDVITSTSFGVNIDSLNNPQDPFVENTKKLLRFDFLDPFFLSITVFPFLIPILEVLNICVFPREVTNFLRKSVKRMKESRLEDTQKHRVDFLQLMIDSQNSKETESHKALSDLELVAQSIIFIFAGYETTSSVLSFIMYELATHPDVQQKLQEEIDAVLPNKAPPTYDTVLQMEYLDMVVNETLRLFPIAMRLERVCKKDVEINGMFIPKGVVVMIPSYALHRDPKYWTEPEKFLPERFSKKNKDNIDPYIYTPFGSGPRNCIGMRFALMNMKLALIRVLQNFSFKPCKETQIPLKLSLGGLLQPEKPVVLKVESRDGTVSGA
Voltage-gated inwardly rectifying potassium channel KCNH2 (Homo sapiens), sequence (Q12809 whole entry, looked up): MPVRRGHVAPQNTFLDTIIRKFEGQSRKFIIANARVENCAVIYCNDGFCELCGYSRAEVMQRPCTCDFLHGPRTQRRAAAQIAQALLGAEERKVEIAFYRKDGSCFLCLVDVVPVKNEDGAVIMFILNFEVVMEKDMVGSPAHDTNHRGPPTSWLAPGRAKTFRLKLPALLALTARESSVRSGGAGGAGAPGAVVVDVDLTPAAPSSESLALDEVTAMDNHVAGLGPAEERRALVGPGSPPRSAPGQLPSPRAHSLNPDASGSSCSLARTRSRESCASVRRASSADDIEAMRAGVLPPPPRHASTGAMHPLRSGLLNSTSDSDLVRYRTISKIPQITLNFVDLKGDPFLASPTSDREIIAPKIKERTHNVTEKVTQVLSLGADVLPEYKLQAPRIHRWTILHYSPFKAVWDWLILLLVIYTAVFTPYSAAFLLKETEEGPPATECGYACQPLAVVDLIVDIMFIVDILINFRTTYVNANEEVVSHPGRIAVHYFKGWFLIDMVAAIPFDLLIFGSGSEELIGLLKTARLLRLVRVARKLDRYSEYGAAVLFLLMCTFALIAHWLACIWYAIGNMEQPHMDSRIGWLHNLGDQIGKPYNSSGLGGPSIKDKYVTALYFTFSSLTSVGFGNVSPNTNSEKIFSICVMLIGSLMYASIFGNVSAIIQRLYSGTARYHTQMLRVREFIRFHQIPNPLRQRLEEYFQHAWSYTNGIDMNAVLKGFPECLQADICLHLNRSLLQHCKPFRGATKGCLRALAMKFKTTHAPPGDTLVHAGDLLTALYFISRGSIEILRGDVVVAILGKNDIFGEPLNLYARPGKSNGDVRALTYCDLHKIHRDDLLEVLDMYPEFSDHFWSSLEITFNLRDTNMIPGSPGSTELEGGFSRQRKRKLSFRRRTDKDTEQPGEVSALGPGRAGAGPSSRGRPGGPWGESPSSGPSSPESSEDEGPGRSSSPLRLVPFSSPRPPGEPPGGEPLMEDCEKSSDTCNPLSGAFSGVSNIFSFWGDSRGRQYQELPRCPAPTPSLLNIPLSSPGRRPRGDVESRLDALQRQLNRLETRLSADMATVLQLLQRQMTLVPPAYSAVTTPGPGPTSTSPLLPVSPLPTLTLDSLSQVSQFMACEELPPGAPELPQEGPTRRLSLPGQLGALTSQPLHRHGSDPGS
Cytochrome P450 2C9 (Homo sapiens), sequence (P11712 whole entry, looked up): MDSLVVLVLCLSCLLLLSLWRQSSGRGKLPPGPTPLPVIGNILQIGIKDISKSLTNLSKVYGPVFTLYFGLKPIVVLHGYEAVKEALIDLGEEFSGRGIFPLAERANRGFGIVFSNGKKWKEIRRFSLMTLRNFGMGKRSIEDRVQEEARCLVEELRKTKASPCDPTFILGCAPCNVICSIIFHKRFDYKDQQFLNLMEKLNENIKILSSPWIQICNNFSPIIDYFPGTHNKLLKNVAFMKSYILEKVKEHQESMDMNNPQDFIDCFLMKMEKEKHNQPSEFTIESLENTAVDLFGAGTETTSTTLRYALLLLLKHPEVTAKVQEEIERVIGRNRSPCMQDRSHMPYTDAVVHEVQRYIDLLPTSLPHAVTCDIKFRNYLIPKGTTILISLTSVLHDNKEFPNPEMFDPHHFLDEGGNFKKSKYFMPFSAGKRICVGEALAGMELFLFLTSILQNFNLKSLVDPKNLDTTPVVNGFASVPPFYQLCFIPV
Thyrotropin-releasing hormone receptor (Homo sapiens), sequence (P34981 whole entry, looked up): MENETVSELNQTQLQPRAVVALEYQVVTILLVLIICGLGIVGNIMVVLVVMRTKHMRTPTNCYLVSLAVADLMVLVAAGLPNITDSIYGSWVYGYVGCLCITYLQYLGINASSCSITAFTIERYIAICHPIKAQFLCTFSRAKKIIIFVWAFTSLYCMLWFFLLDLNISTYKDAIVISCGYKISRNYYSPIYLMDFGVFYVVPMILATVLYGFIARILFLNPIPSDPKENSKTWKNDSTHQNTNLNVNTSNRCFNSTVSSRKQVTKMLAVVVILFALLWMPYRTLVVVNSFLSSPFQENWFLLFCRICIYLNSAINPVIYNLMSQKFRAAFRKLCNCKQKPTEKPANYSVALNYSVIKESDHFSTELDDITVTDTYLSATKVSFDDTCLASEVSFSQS
Cytochrome P450 1A2 (Homo sapiens), sequence (P05177 whole entry, looked up): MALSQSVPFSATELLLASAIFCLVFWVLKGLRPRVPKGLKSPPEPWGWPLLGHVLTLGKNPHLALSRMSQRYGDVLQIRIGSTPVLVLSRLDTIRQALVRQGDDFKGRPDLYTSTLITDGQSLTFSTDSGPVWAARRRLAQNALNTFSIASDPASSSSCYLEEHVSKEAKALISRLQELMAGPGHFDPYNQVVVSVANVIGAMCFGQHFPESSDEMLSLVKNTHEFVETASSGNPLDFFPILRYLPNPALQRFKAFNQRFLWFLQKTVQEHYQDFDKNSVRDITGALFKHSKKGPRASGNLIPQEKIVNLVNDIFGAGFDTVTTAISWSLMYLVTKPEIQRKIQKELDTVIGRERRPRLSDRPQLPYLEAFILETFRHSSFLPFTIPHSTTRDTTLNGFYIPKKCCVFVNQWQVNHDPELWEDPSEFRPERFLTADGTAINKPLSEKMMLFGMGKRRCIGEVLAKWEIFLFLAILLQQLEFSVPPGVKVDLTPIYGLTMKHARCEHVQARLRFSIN

Regarding `CCCCCCCCCCCCCCCC(=O)OC(C)C`, the compound was called inactive in [1], in assay [5] and in assay [9]. For the same compound, the Potency entry in assay [2], in assay [3], in assay [4], in [6], in [8] and in assay [10] was “inactive” in each case. For the same compound, the Potency entry in assay [11], in assay [12], in [13], in assay [14] and in assay [15] was “inactive” in each case. Also, the max activation in [7] is -0.875% (inactive).
Take `CC1(C)CC(N)CC(C)(CN)C1` (stereo not drawn): the call in [1] and in assay [5] was inactive. Moreover, the Potency result in assay [2], in assay [3], in assay [4], in assay [6], in assay [11] and in [12] was “inactive” each time. Also, the Potency entry in [13] and in [14] was “inactive” in each case. In addition, the Potency in assay [10] was 36.1 µM (active) and inactive; in assay [15], 5.73 µM (active) and 4.48 µM (active).
In the case of `CCNC(=S)NCC`, the result in assay [1] and in assay [5] was inactive. For the same compound, the Potency result in assay [2], in [3], in [4], in assay [6], in assay [10] and in [11] was “inactive” each time. Besides, the Potency entry in assay [12], in [14] and in [15] was “inactive” throughout. In addition, in assay [13], the Potency is 44.8 µM (active).
With `COc1cc(OC)c(C(=O)CCCN2CCCC2)c(OC)c1`, the compound was classed as inactive in assay [1] and in assay [5]. In addition, the Potency entry in assay [2], in [3], in assay [4], in assay [6], in assay [11] and in assay [13] was “inactive” throughout. Further, the Potency entry in assay [14] is “inactive”. For the same compound, the max activation in assay [7] was -3.14% (inactive).
In the case of `CC(=O)OC1CC(C)OC(C)O1` (stereo not drawn), the outcome in assay [1] and in [5] was inactive. Also, the Potency entry in assay [2], in [3], in assay [4], in assay [6], in assay [10] and in assay [12] was “inactive” each time. The Potency entry in [13], in assay [14] and in [15] was “inactive” each time. Moreover, the Potency in assay [11] was 70.1 µM (active) and inactive.
As to `CN1C(=O)CC[C@H]1c1cccnc1`, the call in assay [1] and in assay [5] was inactive. In addition, the Potency result in assay [2], in [3], in assay [4], in assay [6], in [11] and in assay [12] was “inactive” in each case. Besides, the Potency entry in [13] and in [14] was “inactive” each time. Also, the max activation in assay [7] was -3.2% (inactive).
Regarding `COc1ccc(C)cc1N`, the result in assay [1] and in assay [5] was inactive. For the same compound, the Potency result in assay [2], in assay [3], in assay [4], in [6], in assay [16] and in assay [14] was “inactive” in each case. For the same compound, the Potency in [10] was 24.3 µM (active) and 25.2 µM (active); in assay [11], 38.6 µM (active) and 35.6 µM (active); in [13], 28.3 µM (active); in [15], 6.86 µM (active) and 20 µM (active).
For the compound `O=[N+]([O-])c1ccc2nc[nH]c2c1`, the outcome in assay [1] and in assay [5] was inactive. The Potency result in [2], in assay [3], in [4], in assay [6], in assay [16] and in [10] was “inactive” each time. For the same compound, the Potency result in [11], in [14] and in assay [15] was “inactive” throughout. In addition, the Potency in assay [13] is 36.3 µM (active) and 39.9 µM (active).
For `O=C(O)/C=C/C(=O)O`, the call in assay [1] and in assay [5] was inactive. The Potency entry in assay [2], in assay [3], in assay [4], in assay [6], in assay [11] and in assay [12] was “inactive” in each case. In addition, the Potency entry in [13], in assay [14] and in [15] was “inactive” each time. For the same compound, the Potency in assay [10] was 37.6 µM (active) and inactive.
